In PubChem BioAssay (EPA / NIEHS):
Records with an inconclusive call do not appear. Some structures have more than one record in an assay (separate samples or runs), and their calls can disagree. Active and inactive are the calls of the source. The calls were made as follows: active = hit-call score of the fitted dose curve at least 0.9, where 1 is the maximum; inconclusive = response in the unintended direction; inactive = score below 0.9.

target: Retinoic acid receptor RXR-alpha (Homo sapiens) (UniProt P19793); test: ATG_RXRa_TRANS: Attagene TRANS-FACTORIAL HepG2 Assay for human Retinoid X Receptor alpha (RXRa) (AID 2283012)
Procedure: ATG_TRANS is a cell-based, multiplexed-readout assay that uses HepG2, a human liver cell line, with measurements taken at 24 hours after chemical dosing in a 24-well plate.ATG_RXRa_TRANS is one of 30 assay component(s) measured or calculated from the ATG_TRANS assay. It is designed to make measurements of mRNA induction, a form of inducible reporter, as detected with fluorescence intensity signals by Reverse transcription polymerase chain reaction (RT-PCR) and Capillary electrophoresis technology.Data from the assay component ATG_RXRa_TRANS was analyzed into 1 assay endpoint. This assay endpoint, ATG_RXRa_TRANS, was analyzed in the positive analysis fitting direction relative to DMSO as the negative control and baseline of activity. Using a type of inducible reporter, measures of mRNA for gain-of-signal activity can be used to understand the reporter gene at the transcription factor-level as they relate to the gene RXRA. Furthermore, this assay endpoint can be referred to as a primary readout, because this assay has produced multiple assay endpoints where this one serves a reporter gene function. To generalize the intended target to other relatable targets, this assay endpoint is annotated to the nuclear receptor intended target family, where the subfamily is non-steroidal.
Human liver HepG2 cells are transiently transfected with multiple reporter transcription units (MRTUs) in 6-well plates using FuGene 6 reagent (Roche; 3 ml FuGene/1 mg DNA). The MRTU constructs are regulated by a cis-regulating element (promoter). […] A major difference between the CIS and TRANS system is that in CIS activities of endogenous TFs are measured, whereas the TRANS assay evaluates changes in activities of exogenous, chimeric NR-Gal4 proteins. […] At the end of 24 hour incubation, total RNA was isolated using TriZol reagent (Invitrogen). The isolated RNA is then reverse-transcribed using oligo(dT) primer and Mo-MLV reverse transcriptase (Invitrogen) with DNAse I (Ambion) treatment for 30 min. The one-tenth of the produced cDNA was amplified by PCR using Taq DNA polymerase (Invitrogen) and two reporter sequence-specific primers. The PCR products were fluorescently labeled by primer extension with 6-arboxyfluorescein (6-FAM) 5'-labeled reporter sequence-specific primer (2 min at 95 C, 20 s at 68 C and 10 min at 72 C) and these products were digested with 5U of HpaI (New England Biolabs) for 2h at 37 C. The fragments were purified using Qiaquick PCR columns (Qiagen), analyzed on an ABI 3130xL genetic analyzer (Applied Biosystems) with peak positions identified by using a set of X-rhodamine (ROX)-labeled MapMarker1000 molecular weight standards (BioVentures). The raw capillary electrophoresis data was processed using Attagraph software (Attagene).

Retinoic acid receptor RXR-alpha (Homo sapiens), sequence (P19793 whole entry, looked up): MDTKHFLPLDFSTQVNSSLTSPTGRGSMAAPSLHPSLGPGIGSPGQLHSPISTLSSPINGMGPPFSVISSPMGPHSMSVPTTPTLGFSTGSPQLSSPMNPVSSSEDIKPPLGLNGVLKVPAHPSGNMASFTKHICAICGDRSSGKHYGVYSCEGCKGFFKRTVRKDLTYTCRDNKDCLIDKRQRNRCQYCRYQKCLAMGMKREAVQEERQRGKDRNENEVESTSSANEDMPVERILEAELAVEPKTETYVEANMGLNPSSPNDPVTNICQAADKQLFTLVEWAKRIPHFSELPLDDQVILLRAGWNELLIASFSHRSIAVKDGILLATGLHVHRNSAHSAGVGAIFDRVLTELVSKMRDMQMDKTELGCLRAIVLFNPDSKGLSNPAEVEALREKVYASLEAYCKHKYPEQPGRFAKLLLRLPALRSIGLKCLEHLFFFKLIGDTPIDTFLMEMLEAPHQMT

SMILES | outcome | AC50
CCOC(N)=O | inactive | 
OC(O)(C(F)C(O)(O)C(F)(F)F)C(F)(F)F | inactive | 
O=C(O)[C@H](O)[C@@H](O)C(=O)O | inactive | 
O=C(O)CO | inactive | 6.77 µM (active)
Cc1cccc(O)c1C | inactive | 
OC[C@H]1O[C@@](CO)(O[C@H]2O[C@H](CO)[C@@H](O)[C@H](O)[C@H]2O)[C@@H](O)[C@@H]1O | inactive | 
CC(C)c1nnc2ccc(-c3ocnc3-c3cc(F)ccc3F)cn12 | inactive | 
c1ccc2ncccc2c1 | inactive | 
C[C@]12C=CC(=O)C=C1CC[C@H]1[C@@H]3C[C@@H](O)[C@](O)(C(=O)CO)[C@@]3(C)C[C@H](O)[C@@]12F | inactive | 
CC(=O)c1ccccc1 | inactive | 
O=c1[nH]cnc2c1ncn2[C@H]1CC[C@@H](CO)O1 | inactive | 
CC(C)C(=O)Nc1ccc([N+](=O)[O-])c(C(F)(F)F)c1 | inactive | 
O=C(N[C@H](CO)[C@H](O)c1ccc([N+](=O)[O-])cc1)C(Cl)Cl | inactive | 
CCN(CC)C(=S)SSC(=S)N(CC)CC | inactive | 
CCCc1ccccc1 | inactive | 
NCC(F)(F)C(F)(F)C(F)(F)C(F)(F)F | inactive | 
OCC(CO)(CO)CO | inactive | 
CCCCCCCCCCCCCCCCOS(=O)(=O)O | inactive | 
NC(N)=O | inactive | 

SMILES | outcome | AC50
OCCNCCO | inactive | 
CCCCCCCC/C=C\CCCCCCCC(=O)OC[C@@H](O)[C@H]1OC[C@H](O)[C@H]1O | inactive | 
CCCCCCCCCCCCCCO | inactive | 
OCCOCCOCCO | inactive | 
c1ccc2c(c1)-c1cccc3c1c-2cc1ccccc13 | inactive | 
CCCOc1ccc(S(=O)(=O)N2CCN(CC)CC2)cc1-c1nc2c(CC)n(Cc3ccccn3)nc2c(=O)[nH]1 | inactive | 
C=CN1CCCC1=O | inactive | 
OCCC(F)(F)C(F)(F)C(F)(F)C(F)(F)F | inactive | 
CCCCCCCCN(C)C | inactive | 
COc1cc(C(C)C)c2c(c1)S(=O)(=O)N(COc1cc(=O)n3cccc(OCCN4CCCCC4)c3n1)C2=O | inactive | 
O=C(NO)C1(NS(=O)(=O)c2ccc(Oc3ccc(F)cc3)cc2)CCOCC1 | inactive | 
CCCCC(CC)C(=O)OCCOCCOCCOC(=O)C(CC)CCCC (stereo not given) | inactive | 
S=P(N1CC1)(N1CC1)N1CC1 | inactive | 
CCCC(CCC)C(=O)O | inactive | 
COCc1nnc(-c2ccc[n+]([O-])c2)n1-c1c(Cl)c(Cl)cc2[nH]c(=O)c(=O)[nH]c12 | inactive | 
FC(F)C(F)(F)COCC1CO1 (stereo not given) | inactive | 
O=S(=O)(O)c1ccc(N=Nc2c(O)ccc3cc(S(=O)(=O)O)ccc23)cc1 | inactive | 
FC(F)(F)COC(OCC(F)(F)F)OCC(F)(F)F | inactive | 
OCc1ccccc1 | inactive | 5.67 µM (active)
